Test results from ChEMBL document CHEMBL1157539, “Thousands of chemical starting points for antimalarial lead identification” (Nature, 2010).

Tests used:
Format in all cases: functional
Plasmodium falciparum [1] = test: GSK_TCMDC: Inhibition of Plasmodium falciparum 3D7 in whole red blood cells, using parasite LDH activity as an index of growth. Test compounds present at 2uM
Plasmodium falciparum [2] = test: GSK_TCMDC: Inhibition of Plasmodium falciparum Dd2 in whole red blood cells, using parasite LDH activity as an index of growth. Test compounds present at 2uM
HepG2 = test: GSK_TCMDC: Percent inhibition of human HepG2 cell line. Test compounds present at 10uM.

Compound | Inhibition (Plasmodium falciparum [1]) [%] | Inhibition (Plasmodium falciparum [2]) [%] | Inhibition (HepG2) [%]
COc1cc(NC(=O)/C=C/c2cc3ccccc3n2C)ccc1OCCN(C(C)C)C(C)C.Cl | 99 | 68 | 16
CC1CCC(C[C@@H](C(=O)N[C@H](C(=O)Nc2nccs2)[C@@H](C)O)[C@H](CCC(F)(F)F)N(O)C=O)CC1 (some centres not stated) | 95 | 94 | 0
Nc1nc(N)c2c(ccc3c2ncn3Cc2ccccc2)n1 | 96 | 96 | 71
FC(F)(F)c1cccc(Nc2nc3ccccc3nc2Nc2cccc(C(F)(F)F)c2)c1 | 100 | 100 | 45
CC(C)CCN1CCCN(Cc2ccc(C(=O)Nc3ccc(Cl)cc3)cc2)CC1.O=C(O)C(F)(F)F | 94 | 15 | 46
CC1(C)C(=O)Nc2ccccc2N1C(=O)CN1CCN(c2ccccc2O)CC1 | 92 | 72 | 7
O=C(NCc1ccccn1)C(c1cc2ccccc2o1)N1CCN(C(c2ccccc2)c2ccccc2)CC1 (configuration not stated) | 95 | 68 | 17
COc1ccc(NC(=O)/C=C/c2ccccc2Cl)cc1OCCN1CCC(c2nc3ccccc3[nH]2)CC1.Cl | 92 | 16 | 35
CS(=O)(=O)O.CSc1ccc2ccccc2c1CCNCCCCNCCc1c(SC)ccc2ccccc12 | 100 | 60 | 99
